Among all 2,100 compounds or so, about 590 (28%) were called active. Inconclusive results (about 42%) are left out. The list shows a part of the results. Values without a mark were called inactive. The call rests on the fitted dose curve; in most records, active means well fitted inhibition curve with a large enough effect; inconclusive means small, poorly fitted or top-dose-only effect; inactive means flat fitted curve, though single readings scatter.
Potency means the concentration at half of the fitted maximal effect.

In this assay the target is DNA dC->dU-editing enzyme APOBEC-3F (Homo sapiens) (UniProt Q8IUX4). The experiment in a line: qHTS for inhibitors of Vif-A3F interactions: Cherry picks. Further: nearly all actives have a fitted effect of over 70% in size.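 On max response: % of control where 0% means no effect; active compounds raise eYFP fluorescence by blocking Vif-driven A3F loss.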 The settings on record: HeLa A3F-eYFP + Vif (tagged APOBEC3F with the HIV-1 protein that degrades it), eYFP fluorescence, 24 h. In outline: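 Read-out: yellow fluorescence (ex 488 nm, em 500-530 nm) by laser-scanning cytometer after 24 h compound exposure, several concentrations, at 37 deg C. Cells: HeLa line stably co-expressing Vif and C-terminally eYFP-tagged A3F; MG132 served as positive control.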
DNA dC->dU-editing enzyme APOBEC-3F (Homo sapiens), sequence (Q8IUX4 whole entry, looked up): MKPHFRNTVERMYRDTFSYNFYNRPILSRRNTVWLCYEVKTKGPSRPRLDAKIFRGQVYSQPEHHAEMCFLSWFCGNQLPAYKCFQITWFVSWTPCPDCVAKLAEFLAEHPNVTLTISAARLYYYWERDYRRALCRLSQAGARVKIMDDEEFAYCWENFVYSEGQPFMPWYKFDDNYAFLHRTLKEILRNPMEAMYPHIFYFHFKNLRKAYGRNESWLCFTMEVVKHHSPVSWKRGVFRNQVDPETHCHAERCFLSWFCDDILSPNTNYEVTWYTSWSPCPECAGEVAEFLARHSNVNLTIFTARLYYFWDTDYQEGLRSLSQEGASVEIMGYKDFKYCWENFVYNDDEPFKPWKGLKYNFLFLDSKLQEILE
For orientation: In qHTS, concentration-response curves come from the screen itself.
On to `CCN(CC)c1ccc2cc(-c3nnc(-c4cccc(Cl)c4)o3)c(=O)oc2c1`, for which the Potency is 0.58 µM (active).
As for `Cc1ccc(N=C2NC(=O)CC(C(=O)Nc3ccc4c(c3)OCO4)S2)cc1` (centres undefined), the max response was -22.7%.
For `COC(=O)c1sc2nc(CSc3ccc(Br)cc3)[nH]c(=O)c2c1C`, the max response is -22%.
`NC(=S)N/N=C\c1ccc(-c2cccc(Cl)c2Cl)o1`: the max response is -18.7%.
`CN1/C(=C\C=C2/SC(=S)NC2=O)C(C)(C)c2ccccc21`: the Potency was 4.44 µM (active).
Turning to `CC(C)(C)C(=O)c1sc2nc(-c3cccs3)cc(C(F)(F)F)c2c1N`, the Potency was 1.03 µM (active).
On to `Cc1nnc(NC(=O)c2sc3nc(-c4cccs4)cc(C(F)(F)F)c3c2N)s1`, for which the Potency is 7.31 µM (active).
On to `CCCCN(CCCC)c1ccc(/C=C/c2ccnc3ccccc23)cc1`, for which the Potency is 20.6 µM (active).
Consider `Cc1sc2ncnc(SCC(=O)NC(C)(C)C)c2c1C`, for which the max response is 0.663%.
Turning to `C/C(=N\NC(=O)C(C)n1nc(C)c([N+](=O)[O-])c1C)c1ccccc1O` (centres undefined), the max response is 0.94%.
For `CCCN1C(=O)S/C(=C/c2ccc(N3CCOCC3)o2)C1=O`, the Potency is 2.8 µM (active).
As for `CCCCOc1ccc(-c2nnn(CC(=O)NCc3ccco3)n2)cc1`, the max response is -20.9%.
As to `CCCOc1ccc2cc(C(=O)NCc3ccccc3)c(=O)oc2c1`, the max response is -1.07%.
Consider `O=C(NC(=S)Nc1ccccc1N1CCCCC1)c1ccccc1`, for which the max response is -2.38%.
On to `Cc1c(C(=O)Nc2cnccn2)oc2ccccc12`, for which the max response is -18.9%.
On to `CNC(=O)C(Sc1nc(C)nc2c1oc1ccccc12)C(C)=O` (centres undefined), for which the max response was -18.1%.
Turning to `CC(C)(C)C(=O)/C(=C/c1ccc(Cl)cc1)n1cncn1`, the max response is -2.57%.
Consider `COc1cccc(C2CC(c3ccccc3)=NN2S(=O)(=O)c2ccc(C)cc2)c1OC` (centres undefined), for which the max response was -28.4%.
In the case of `C=C(C)CNC(=S)N/N=C1\CCCCc2ccccc21`, the max response was 0.867%.
With `c1ccc(Nc2nc(-c3ccccn3)cs2)cc1`, the max response is -4.92%.
As to `Cc1ccc2nc3sc(C(=O)N4CCCc5ccccc54)c(N)c3cc2c1`, the Potency is 14 µM (active).
Regarding `O=C1COc2ccc(C(=O)CSc3nc4ccccc4c(=O)n3-c3ccc(Cl)c(Cl)c3)cc2N1`, the Potency is 18.4 µM (active).
Take `Cn1cccc1/C=C1\CC(C(C)(C)C)C/C(=C\c2cccn2C)C1=O` (centres undefined): the Potency was 4.11 µM (active).
As to `Cc1ccc(S(=O)(=O)c2cc3ccccc3oc2=Nc2ccc3c(c2)OCO3)cc1`, the max response was -1.94%.

For the origin of these results see PubChem BioAssay AID651814 (National Center for Advancing Translational Sciences (NCATS), 2012).
